Bioassay records from PubChem BioAssay.
CD11b adhes enh: enhancers of CD11b/CD18 adhesion to fibrinogen, primary screen, K562 cells, luminescence. Integrin beta-2 (Homo sapiens) + Integrin alpha-M (Homo sapiens), P05107+P11215. ATPlite luminescence. activation, % at 10 µM. 93,000 tested, 0.07% active;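 active = 10 µM primary screen giving 50% or more activity, confirmed by 40% or more on retest at that dose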
CYP2C9 inh: blockers of cytochrome P450 2C9 activity – biochemical, luminescence, ADME assay, primary screen; P11712; CYP2C9 Supersomes, luciferin-H conversion; inhibition, % at 5 µM; 96,000 tested, 20% active;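 active = blocking of liver enzyme CYP2C9 beyond about 50% at 5 µM, limit read from the data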
CYP2C9 activ: human CYP2C9 activators, primary screen, biochemical, luminescence | 96,000 tested, 1.4% active | activation factor at 5 µM | recombinant CYP2C9, luciferin-H conversion; stronger effect = higher value; factor 1 = untreated enzyme, 0 = blocked | Cytochrome P450 2C9 (Homo sapiens), P11712;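 active = activation factor of 2 or more for CYP2C9 at a 5 µM dose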;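 also: 0 = sulfaphenazole-blocked wells and 1 = vehicle-only wells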
CD11b adhes inh: inhibitors of CD11b/CD18 adhesion to fibrinogen, primary screen, K562 cells, luminescence; Integrin beta-2 (Homo sapiens) + Integrin alpha-M (Homo sapiens), P05107+P11215; ATPlite luminescence; Mn2+ added to activate the integrin; inhibition, % at 10 µM; 93,000 tested, 0.54% active; AID 1497, 2009;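 active = primary inhibition of 50% or more at 10 µM, then 40% or more on retest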
CYP2C19 inhib: blockers of cytochrome P450 2C19 activity – biochemical, luminescence, ADME assay, primary screen | P33261 | CYP2C19 Supersomes, luciferin-H EGE luminescence, 30 min | inhibition, % at 5 µM | 96,000 tested, 21% active | AID 778, 2007;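 active = CYP2C19 inhibition above a set limit at 5 µM in the primary screen, cut at about 50% in these data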;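 also: plate controls were negative control wells for no effect and 2.5 mM tranylcypromine positive control for full effect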
Target sequence (P33261 whole entry, looked up): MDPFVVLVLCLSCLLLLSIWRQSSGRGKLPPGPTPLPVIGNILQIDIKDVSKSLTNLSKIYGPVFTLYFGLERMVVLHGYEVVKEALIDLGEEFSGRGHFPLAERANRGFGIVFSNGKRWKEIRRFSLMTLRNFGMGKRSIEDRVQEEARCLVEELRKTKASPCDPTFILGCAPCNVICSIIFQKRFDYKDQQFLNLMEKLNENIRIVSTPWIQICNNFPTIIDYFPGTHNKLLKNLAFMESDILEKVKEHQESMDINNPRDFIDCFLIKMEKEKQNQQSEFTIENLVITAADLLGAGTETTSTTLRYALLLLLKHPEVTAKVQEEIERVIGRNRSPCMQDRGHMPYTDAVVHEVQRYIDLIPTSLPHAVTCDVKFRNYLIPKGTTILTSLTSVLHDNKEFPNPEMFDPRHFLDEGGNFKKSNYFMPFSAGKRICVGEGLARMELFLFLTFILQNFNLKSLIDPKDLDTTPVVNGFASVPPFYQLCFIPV
CYP2C19 activ: human CYP2C19 activators, primary screen, biochemical, luminescence. recombinant CYP2C19, luciferin-H EGE luminescence; stronger effect = higher value; 0 = fully inhibited enzyme, 1 = untreated enzyme. 96,000 tested, under 10 active. activation factor at 5 µM;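 active = activation factor of at least 2 at 5 µM in the primary screen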;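 also: 0 = wells with 2.5 mM tranylcypromine and 1 = vehicle-only wells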
* hit, by the source's call. An excerpt weighted towards active compounds, which were near 28% of everything screened.

CC1(C)CC(=O)C=C(Nc2ccccc2F)C1 was read as CD11b adhes enh -2, CYP2C9 inh 17, CYP2C9 activ 0.8, CD11b adhes inh -4, CYP2C19 inhib 49 and CYP2C19 activ 0.5.
For Cc1ccc(NC(=O)CN(C)C(=O)CCC(=O)c2cccs2)cc1 the results were CD11b adhes enh 0 and CD11b adhes inh -1.
COc1cc(CSc2nnnn2-c2ccc(C)cc2)cc(OC)c1OC was read as CD11b adhes enh -6, CYP2C9 inh 64*, CYP2C9 activ 0.4, CD11b adhes inh 97, CYP2C19 inhib 34 and CYP2C19 activ 0.7.
For CCn1cc(C(=O)N2CCc3ccccc32)c(=O)c2cc(S(=O)(=O)N3CCCCCC3)ccc21 the results were CD11b adhes enh 2, CYP2C9 inh 67*, CYP2C9 activ 0.3, CD11b adhes inh 8, CYP2C19 inhib 29 and CYP2C19 activ 0.7.
Screening Cc1cc(C)nc(N2CCC(CNC(=O)CCc3ccccc3)CC2)n1 returned CD11b adhes enh 6, CYP2C9 inh 22, CYP2C9 activ 0.8, CD11b adhes inh 2, CYP2C19 inhib 19 and CYP2C19 activ 0.8.
Screening O=S1CCCSC1c1cccnc1 (centres undefined) returned CD11b adhes enh 2, CYP2C9 inh -5, CYP2C9 activ 1.1, CD11b adhes inh -23, CYP2C19 inhib -5 and CYP2C19 activ 1.
COc1ccc(S(=O)(=O)N(C)c2ccc(C(=O)N3CCOCC3)cc2)cc1 was read as CD11b adhes enh 2, CYP2C9 inh 8, CYP2C9 activ 0.9, CD11b adhes inh -17, CYP2C19 inhib 8 and CYP2C19 activ 0.9.
CC(=O)Nc1ccc(C(=O)CSc2nnc(C)o2)cc1 was read as CD11b adhes enh -6, CYP2C9 inh 3, CYP2C9 activ 1, CD11b adhes inh 0, CYP2C19 inhib 2 and CYP2C19 activ 1.
`CC(=O)NS(=O)(=O)c1cccnc1Nc1ccc(Cl)cc1` gave CD11b adhes enh 2, CYP2C9 inh 85*, CYP2C9 activ 0.2, CD11b adhes inh 6, CYP2C19 inhib 5 and CYP2C19 activ 1.
For O=C(CN1C(=O)C2CC=CCC2C1=O)NCC1COc2ccccc2O1 (centres undefined) the results were CYP2C9 inh 15, CYP2C9 activ 0.9, CYP2C19 inhib 36 and CYP2C19 activ 0.6.
CC1(O)N(Cc2ccccc2)C(=O)OC12CCCCC2 (centres undefined) was read as CD11b adhes enh 0, CYP2C9 inh 10, CYP2C9 activ 0.9, CD11b adhes inh 0, CYP2C19 inhib 74* and CYP2C19 activ 0.3.
Cc1cccc(C)c1OC1(c2ccccc2)OC(=O)c2ccccc21 (centres undefined) was read as CYP2C9 inh 69*, CYP2C9 activ 0.3, CYP2C19 inhib 82* and CYP2C19 activ 0.2.
COc1cc(C(=O)NCCC(=O)NC2CCCCCCC2)cc(OC)c1OC was read as CD11b adhes enh -3, CYP2C9 inh 37, CYP2C9 activ 0.6, CD11b adhes inh -10, CYP2C19 inhib 83* and CYP2C19 activ 0.2.
O=C(c1cc2nc(-c3ccco3)cc(C(F)(F)F)n2n1)N1CCN(Cc2ccccc2)CC1 was read as CD11b adhes enh 0, CYP2C9 inh 64*, CYP2C9 activ 0.4, CD11b adhes inh 8, CYP2C19 inhib 47 and CYP2C19 activ 0.5.
For CCCn1c(SCC(=O)Nc2sc(C)c(C)c2C#N)nnc1C(C)C the results were CD11b adhes enh 2, CYP2C9 inh 22, CYP2C9 activ 0.8, CD11b adhes inh 21, CYP2C19 inhib 75* and CYP2C19 activ 0.2.
`COCCN(C(=S)Nc1ccccc1OC)C(C)c1cccs1` (centres undefined) gave CD11b adhes enh 0 and CD11b adhes inh -4.
Screening COc1ccc(-c2nnc(-c3ccc(Br)o3)o2)cc1OC returned CD11b adhes enh -4, CYP2C9 inh 31, CYP2C9 activ 0.7, CD11b adhes inh 4, CYP2C19 inhib 56* and CYP2C19 activ 0.4.
Screening Cc1cccc(-c2nsc(SCC(=O)NCc3ccco3)n2)c1 returned CD11b adhes enh -2, CYP2C9 inh 68*, CYP2C9 activ 0.3, CD11b adhes inh 4, CYP2C19 inhib 21 and CYP2C19 activ 0.8.
For O=C(Nc1ccc2c(c1)OCCO2)NC1CCCCC1 the results were CD11b adhes enh -3, CYP2C9 inh -9, CYP2C9 activ 1.1, CD11b adhes inh -5, CYP2C19 inhib 21 and CYP2C19 activ 0.8.
C(=N\Nc1ccc(-n2ccnc2)nn1)/c1ccccc1 was read as CD11b adhes enh -4, CYP2C9 inh 93*, CYP2C9 activ 0.1, CD11b adhes inh 7, CYP2C19 inhib 98* and CYP2C19 activ 0.
For Cc1ccc(C(=O)C(OC(=O)COc2ccccc2C)c2ccccc2)cc1 (centres undefined) the results were CD11b adhes enh 1, CYP2C9 inh 39, CYP2C9 activ 0.6, CD11b adhes inh -8, CYP2C19 inhib 49 and CYP2C19 activ 0.5.
For O=C1Cn2c(nc3ccccc32)-c2ccccc2N1 the results were CD11b adhes enh -2, CYP2C9 inh 3, CYP2C9 activ 1, CD11b adhes inh -2, CYP2C19 inhib -2 and CYP2C19 activ 1.
Cc1nn(-c2ccccc2)c2sc(C(=O)OCc3nnc(-c4ccccc4)o3)cc12 was read as CD11b adhes enh 1, CYP2C9 inh 55*, CYP2C9 activ 0.5, CD11b adhes inh -5, CYP2C19 inhib 2 and CYP2C19 activ 1.
For Cc1ccc(Cn2nnc3c(=O)n(CC(=O)c4ccccc4)cnc32)cc1 the results were CD11b adhes enh 0, CYP2C9 inh 60*, CYP2C9 activ 0.4, CD11b adhes inh -47, CYP2C19 inhib 1 and CYP2C19 activ 1.
Screening COc1ccc(-c2noc(C3CCCN(C(=O)CCc4ccccc4)C3)n2)cc1 (centres undefined) returned CD11b adhes enh -1, CYP2C9 inh 70*, CYP2C9 activ 0.3, CD11b adhes inh 1, CYP2C19 inhib 44 and CYP2C19 activ 0.6.
`COc1cccc(-n2nnnc2SCC(=O)c2cc(OC)ccc2OC)c1` gave CD11b adhes enh -2, CYP2C9 inh 23, CYP2C9 activ 0.8, CD11b adhes inh 3, CYP2C19 inhib 11 and CYP2C19 activ 0.9.
Screening Cc1ccc(-c2noc(CNCCCN(C)C)n2)cc1 returned CD11b adhes enh 2, CYP2C9 inh 10, CYP2C9 activ 0.9, CD11b adhes inh -4, CYP2C19 inhib 10 and CYP2C19 activ 0.9.
For O=C(COC(=O)CNC(=O)C12CC3CC(CC(C3)C1)C2)Nc1ccccc1 the results were CD11b adhes enh -1, CYP2C9 inh 3, CYP2C9 activ 1, CD11b adhes inh 1, CYP2C19 inhib 8 and CYP2C19 activ 0.9.
For C1CCc2c(nc3nnnn3c2NC2CCCC2)C1 the results were CYP2C9 inh 16, CYP2C9 activ 0.8, CYP2C19 inhib 7 and CYP2C19 activ 0.9.
